Test results taken from PubChem BioAssay (NCATS).
Several values for one entry are separate records, joined by “and”; a condition that tells them apart may be missing. Identical values can stand only once. Records with an inconclusive call do not appear. Activity calls are given as the source filed them. Unless noted, calls come from the whole dose curve; as a rule, active = well fitted curve in the direction sought with a large enough effect; inconclusive = small, poorly fitted or top-dose-only effect, or another doubt; inactive = no such curve, though single readings can be large; an effect the other way counts as inactive or inconclusive.

What was measured:
[1] = qHTS of Trypanosoma Brucei Inhibitors: LOPAC Validation (AID 624147); note: 0% is about no effect
How it was run: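 Luminescent Kinase-Glo Plus end-point after 45 min room-temperature reaction of T. brucei pyruvate kinase started with 130 uM ADP (final). Buffer TEA 50 mM pH 7.2 with KCl, MgCl2, BSA, Tween-20; titration-based qHTS with fitted concentration-effect curves.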

[2] = biological target: Glucagon-like peptide 1 receptor (Homo sapiens) (UniProt P43220); test: qHTS of GLP-1 Receptor Agonists: LOPAC Validation (AID 624148);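 note: 0% is about no effect; higher luminescence signal means agonism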
How it was run: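 HEK293 cells stably co-expressing GLP-1R and a cAMP-responsive luciferase reporter, plated 12 hours before compound, then incubated 4-6 hr at 37 deg C. Luminescence read 12 min after detection reagent.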

[3] = qHTS of Nrf2 Activators: LOPAC Validation (AID 624149); note: potency is the fitted concentration of half-maximal effect; for activation: 0% is about no effect
How it was run: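 Following overnight seeding in 5% FBS OPTI-MEM, AREc32_Fluc cells receive compounds for a 24 hr incubation at 37 deg C with 5% CO2. Steady-Glo is added, and after 30 min at RT luminescence is recorded.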

[4] = biological target: Arylsulfatase A (Homo sapiens) (UniProt P15289); test: qHTS screen for enhancers of Arylsulfatase A (ASA1): LOPAC Validation Assay (AID 720538)
How it was run: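 Read-out: fluorescence at Ex=525/Em=598 nm after 1N NaOH final stop. Patient fibroblasts carrying ASA-I179S had 48h compound exposure, then 14h room-temperature pNCS hydrolysis (0.5mM final) in lysis buffer. Signal increase = enhanced activity.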

[5] = qHTS for compounds that reverse cellular toxicity of Amyloid beta (A-beta) peptide in yeast: LOPAC Validation Assay (AID 720559);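 note: plate controls were DMSO for no effect and equimolar ferric chloride plus clioquinol rescue for full effect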
How it was run: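 OD600 growth readout after 48 hr at 30 C; A-beta-toxic yeast plus pinned compounds in medium. Normalization: DMSO = negative, equimolar FeCl3 + clioquinol = positive.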

[6] = qHTS for Activators of Parkin Expression: LOPAC Validation Assay (NLuc Reporter) (AID 720572)
How it was run: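 NLuc signal, read 10 min after reagent and following a prior FLuc read, is normalized to DMSO (0) and positive controls (100%). Cells: neuronal Parkin-promoter coincidence reporter line; compounds tested 7-point, 24 h, 37 C, 5% CO2.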

[7] = qHTS for Activators of Parkin Expression: LOPAC Validation Assay (FLuc Reporter) (AID 720573)
How it was run: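 FLuc luminescence read-out from a neuronal line expressing a Parkin-promoter-driven coincidence reporter. Cells treated 24 h at 37 C, 5% CO2 with compounds at 7 concentrations; signal increase normalized to DMSO and positive control.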

[8] = HTS Assay for Allosteric Antagonists of the Human D2 Dopamine Receptor: Hit Validation in HTRF (AID 624455); note: potency is the fitted concentration of half-maximal effect;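 note: stable D1 dopamine receptor cell line scored for blocking the D1 response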
How it was run: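 Validation of hits used D1 receptor stably expressed in cells with HTRF detection of response inhibition; origin screen measured calcium flux following EC80 dopamine in a force-coupled, inducible Hek293 Trex D2 cell line.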

[9] = qHTS assay for small molecule agonists of the antioxidant response element (ARE) signaling pathway (AID 651741; active = well fitted activation curve with a large enough effect in the signal ratio; the % refers to the signal ratio; note: potency is the fitted concentration of half-maximal effect; for activation: % of control where 0% means no effect)
How it was run: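 HepG2 ARE-bla reporter cells, 2,000/well; 5 h settle at 37 C/5% CO2; compound pin transfer (23 nL, DMSO); 16 h at 37 C; LiveBLAzer B/G FRET substrate, 2 h RT; fluorescence intensity read.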

[10] = qHTS assay for small molecule activators of the nuclear factor-kappa B (NF-kB) signaling pathway (AID 651749; active = well fitted activation curve with a large enough effect in the signal ratio; the % refers to the signal ratio; note: series mostly up to about 77 µM; % of control where 0% means no effect); conditions: NF-kB-bla ME-180 cells, beta-lactamase FRET ratio, 16 h; active compounds read high
How it was run: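 NF-kB-bla ME-180 cells, 2,000/well; 23 nL compound or DMSO pinned; 16 hr, 37C/5% CO2; beta-lactamase FRET read-out.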

[11] = qHTS assay for environmental chemicals that activate the Aryl hydrocarbon Receptor (AhR) signaling pathway (AID 651777); conditions: 1A2-DRE human hepatoma cells, luciferase, 24 h; activation: active compounds read high; note: % of control where 0% means no effect; nearly all actives have a fitted effect of over 15% in size
How it was run: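 Human hepatoma 1A2-DRE cells stably carrying a DRE/CYP1A2 promoter–luciferase reporter, 1,200 cells/well, exposed to compound 24 hr at 37 C. Luciferase read by One-Glo luminescence after 30 min at room temperature; increased signal marks AhR activation.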

[12] = biological target: Peroxisome proliferator-activated receptor alpha (Homo sapiens) (UniProt Q07869); test: qHTS assay for small molecule agonists of the peroxisome proliferator-activated receptor alpha (PPARalpha) signaling pathway (AID 651778); conditions: PathHunter PPARalpha complementation, chemiluminescence, 6 h; active compounds read high; note: % of control where 0% means no effect
How it was run: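 Enzyme-fragment complementation assay in which ligand-bound PPARalpha translocates and forms an active enzyme that generates chemiluminescence. Cells were plated overnight, exposed to compound for 6 hr at 37 C, and then given detection reagent for 60 min at room temperature.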

[13] = qHTS assay for small molecule agonists of the antioxidant response element (ARE) signaling pathway measured by Nrf2-dependant transcriptional activity (AID 720636; active = well fitted curve in the direction sought with a large enough effect in the repeat runs; an effect the other way counts as inactive or inconclusive; note: % of control where 0% means no effect)
How it was run: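 ARE-luc HepG2 cells carrying an Nrf2-responsive luciferase reporter, in medium with 1% dialyzed FBS, exposed to compound for 16 hr at 37 C, 5% CO2. Luminescence read 30 min after ONE-Glo addition.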

[14] = qHTS assay for small molecule activators of the p53 signaling pathway (AID 651743; active = well fitted activation curve with a large enough effect in the signal ratio, not every such curve was filed as active; the % refers to the signal ratio; note: series mostly up to about 92 µM; % of control where 0% means no effect); conditions: HCT-116 p53RE-bla, beta-lactamase FRET ratio, 16 h; activation: active compounds read high
How it was run: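 Reporter: beta-lactamase driven by p53 response elements, stably integrated in HCT-116 cells. Cells seeded at 4,000/well, 5 h preincubation, compound (DMSO) 16 h at 37 C; B/G FRET substrate 2 h RT; fluorescence intensity read.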

[15] = qHTS assay to identify small molecules that stimulate interleukin-8 (IL-8) secretion (AID 651758; active = well fitted activation curve with a large enough effect in the signal ratio; the % refers to the signal ratio; note: 0% is about no effect)
How it was run: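 Compounds are added to THP-1 cells (2000 per well) and left 16 hrs at 37 C. A labeled anti-IL-8 antibody pair is then added, and IL-8 secretion is measured by time-resolved FRET after 1-3 hrs at room temperature.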

[16] = biological target: Nuclear receptor ROR-gamma (Homo sapiens) (UniProt P51449); test: qHTS assay for small molecule antagonists of the retinoid-related orphan receptor gamma (ROR-gamma) signaling pathway (AID 651802);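 note: CHO cells with doxycycline-induced ROR-gamma expression; luciferase reporter luminescence driven by ROR response element; series mostly up to about 92 µM; % is set by controls: 0 for no effect and ±100 for the full control effect; nearly all actives have a fitted effect of over 60% in size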
How it was run: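 Doxycycline-induced reporter activity in engineered CHO cells (TET-inducible ROR, RORE-LUC) was measured by luminescence after 16hr compound exposure at 37C.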

[17] = qHTS assay for small molecule disruptors of the mitochondrial membrane potential - 1 hr assay (AID 651754; calls by dose curve; note: % is set by controls: 0 for no effect and ±100 for the full control effect; nearly all actives have a fitted effect of over 35% in size)
How it was run: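 In this qHTS format, a 1 hr compound treatment of HepG2 cells precedes Mito-MPS staining, and membrane potential is judged from aggregate (red) against monomer (green) fluorescence intensity.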

[18] = qHTS assay for small molecule disruptors of the mitochondrial membrane potential - 5 hr assay (AID 651755; calls by dose curve; note: % is set by controls: 0 for no effect and ±100 for the full control effect; nearly all actives have a fitted effect of over 40% in size)
How it was run: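 Read-out: ratiometric Mito-MPS fluorescence, green monomer (ex 490/em 535) vs red mitochondrial aggregate (ex 540/em 590). HepG2 cells treated 5 hr at 37C before 30 min dye loading.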

Peroxisome proliferator-activated receptor alpha (Homo sapiens), sequence (Q07869 whole entry, looked up, the tested form may be a part): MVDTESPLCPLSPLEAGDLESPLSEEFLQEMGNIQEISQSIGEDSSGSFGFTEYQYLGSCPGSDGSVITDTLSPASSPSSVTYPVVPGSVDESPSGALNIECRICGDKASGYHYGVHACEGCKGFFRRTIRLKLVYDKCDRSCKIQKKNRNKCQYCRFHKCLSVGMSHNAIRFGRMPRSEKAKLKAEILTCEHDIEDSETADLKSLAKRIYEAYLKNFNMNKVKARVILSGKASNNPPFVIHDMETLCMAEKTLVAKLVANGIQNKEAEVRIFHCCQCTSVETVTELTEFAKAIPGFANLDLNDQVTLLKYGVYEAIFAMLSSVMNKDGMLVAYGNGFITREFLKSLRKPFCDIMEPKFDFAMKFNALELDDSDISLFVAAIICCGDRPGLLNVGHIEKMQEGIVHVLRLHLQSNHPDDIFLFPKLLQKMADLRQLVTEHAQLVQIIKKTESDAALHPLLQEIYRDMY
Arylsulfatase A (Homo sapiens), sequence (P15289 whole entry, looked up): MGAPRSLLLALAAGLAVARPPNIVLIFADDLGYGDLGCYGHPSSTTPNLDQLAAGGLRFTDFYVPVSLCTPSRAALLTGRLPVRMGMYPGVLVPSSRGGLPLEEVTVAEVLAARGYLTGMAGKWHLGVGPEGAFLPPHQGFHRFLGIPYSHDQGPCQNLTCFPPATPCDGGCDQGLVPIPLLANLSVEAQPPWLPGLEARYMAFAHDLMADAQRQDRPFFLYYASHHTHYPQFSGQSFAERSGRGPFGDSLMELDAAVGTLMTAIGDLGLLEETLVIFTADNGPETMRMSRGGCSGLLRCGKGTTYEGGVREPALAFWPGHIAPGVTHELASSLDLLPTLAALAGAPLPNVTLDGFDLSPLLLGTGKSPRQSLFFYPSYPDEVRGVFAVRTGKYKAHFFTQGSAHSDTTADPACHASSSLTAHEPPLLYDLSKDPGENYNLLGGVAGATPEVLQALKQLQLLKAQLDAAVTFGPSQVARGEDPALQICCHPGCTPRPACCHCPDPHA
Nuclear receptor ROR-gamma (Homo sapiens), sequence (P51449 whole entry, looked up): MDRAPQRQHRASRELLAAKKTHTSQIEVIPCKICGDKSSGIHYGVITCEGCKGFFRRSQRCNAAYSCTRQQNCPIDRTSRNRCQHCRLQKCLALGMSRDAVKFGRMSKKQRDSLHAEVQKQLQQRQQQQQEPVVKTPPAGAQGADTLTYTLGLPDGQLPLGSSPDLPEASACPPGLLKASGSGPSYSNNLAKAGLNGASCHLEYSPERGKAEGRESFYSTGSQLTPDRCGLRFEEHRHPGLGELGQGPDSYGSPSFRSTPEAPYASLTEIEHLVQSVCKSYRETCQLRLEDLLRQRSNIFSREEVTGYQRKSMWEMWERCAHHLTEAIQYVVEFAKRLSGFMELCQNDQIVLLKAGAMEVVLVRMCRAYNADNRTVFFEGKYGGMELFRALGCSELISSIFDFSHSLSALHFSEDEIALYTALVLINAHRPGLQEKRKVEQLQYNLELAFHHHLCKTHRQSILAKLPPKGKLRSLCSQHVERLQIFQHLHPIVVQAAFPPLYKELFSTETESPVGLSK
Glucagon-like peptide 1 receptor (Homo sapiens), sequence (P43220 whole entry, looked up): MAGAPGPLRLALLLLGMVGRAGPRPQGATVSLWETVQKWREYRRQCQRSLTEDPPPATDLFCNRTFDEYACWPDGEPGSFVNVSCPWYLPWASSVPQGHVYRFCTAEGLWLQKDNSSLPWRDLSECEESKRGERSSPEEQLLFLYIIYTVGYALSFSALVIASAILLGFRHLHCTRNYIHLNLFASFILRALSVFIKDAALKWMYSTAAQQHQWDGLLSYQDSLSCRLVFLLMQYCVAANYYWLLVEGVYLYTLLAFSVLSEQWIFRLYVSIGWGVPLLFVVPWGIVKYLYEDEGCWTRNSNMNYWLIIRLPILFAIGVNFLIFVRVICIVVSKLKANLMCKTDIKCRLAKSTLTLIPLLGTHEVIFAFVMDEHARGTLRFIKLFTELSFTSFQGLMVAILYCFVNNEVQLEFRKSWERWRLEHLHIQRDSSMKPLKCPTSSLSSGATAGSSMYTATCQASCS

CCCCCCCCCCCCCC(=O)O[C@@H]1[C@@H](C)[C@@]2(O)[C@@H](C=C(CO)C[C@@]3(O)C(=O)C(C)=C[C@@H]23)C2C(C)(C)[C@@]21OC(C)=O (some centres not stated)
inactive: Potency [1] | outcome [2] | Potency [3] | Potency [4] | outcome [5] | Potency [6] | outcome [7]

C[C@H](N)CN1CCc2ccc(Br)cc21
inactive: Potency [1] | outcome [2] | Potency [3] | Potency [8] | Potency [4] | outcome [5] | Potency [6] | outcome [7]

O=[N+]([O-])C(Br)(CO)CO
active: Potency [9] 54500 nM
inactive: activation [10] -3.37% | activation [11] 5.58% | max response [12] 0.217%

O=[N+]([O-])c1ccc2nc(N3CCNCC3)ccc2c1
inactive: Potency [1] | outcome [2] | Potency [3] | Potency [8] | outcome [5] | Potency [6] | outcome [7]

NC(N)=Nc1ccc2[nH]c3c(c2c1)C[C@@]1(O)[C@H]2Cc4ccc(O)c5c4[C@@]1(CCN2CC1CC1)[C@H]3O5
inactive: Potency [1] | Potency [8] | Potency [4] | outcome [5] | Potency [6] | outcome [7]
active: Potency [3] 2910 nM

CCCSP(=O)(OCC)SCCC
inactive: activation [11] -2.38% | max response [12] 0.388% | Potency [13]

CC(C)[C@@]1(NC(=O)[C@@H]2C[C@@H]3c4cccc5[nH]cc(c45)C[C@H]3N(C)C2)O[C@@]2(O)[C@@H]3CCCN3C(=O)[C@H](Cc3ccccc3)N2C1=O
active: Potency [8] 51.7 nM
inactive: Potency [1] | outcome [2] | Potency [3] | Potency [4] | outcome [5] | Potency [6] | outcome [7]

CCOC(=O)c1ccccc1C(=O)OCC
inactive: Potency [9] | activation [14] 4.4% and -0.806% and -0.919% | activation [10] 1.25% and 1.36% and -0.459% | Potency [15] | max response [12] 0.572% and -3.94% and -0.67% | Potency [16] | Potency [13]

CCCN(CCC)CCc1ccc(O)c(O)c1
active: Potency [8] 92 nM
inactive: Potency [1] | outcome [2] | Potency [3] | outcome [5] | Potency [6] | outcome [7]

ClC=C(Cl)Cl
inactive: Potency [9] | activation [14] -0.563% and 7.22% | activation [10] -0.987% and 0.875% | Potency [17] | Potency [18] | activation [11] 3.37% and -2.62% | max response [12] -8.59% and -1.74% | Potency [16] | Potency [13]
